The values that follow come from PubChem BioAssay (NCI).

This is part of a sample that, as a whole, favours compounds with a hit. Of some 79,000 tested, about 15% had one in any assay. Values without a mark were called inactive. Calls of active or inactive are those of the source. Rule as the data show it: active = growth inhibition above about 70%; inactive = the rest.

The first assay can be described thus: NCI Yeast Anticancer Drug Screen. Data for the rad52 strain (AID 147).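 Also: 0% = growth of vehicle-treated control cultures.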 To be noted: S. cerevisiae rad52 mutant growth inhibition; at 11.0 µM; stronger effect = higher value. In outline:
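Yeast strain carrying a DNA damage repair alteration was exposed to test compounds. Growth inhibition was measured relative to vehicle-treated controls.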
Consider `C/C(=N\O)C1CC2C=C(C#N)C1N(Cc1ccccc1)C2` (centres undefined), for which the growth inhibition was -1%.

As to `O=[N+]([O-])C(=C(Sc1ccccc1)Sc1ccccc1)C(Cl)=C(Cl)Cl`, the growth inhibition is 45%.

On to `CCCCCCCCCC/C=C\C(=O)O`, for which the growth inhibition is -9%.

Consider `COc1ccc(N=C2C(=O)Nc3ccc(Br)cc32)cc1`, for which the growth inhibition is 18%.

Regarding `COc1ccccc1C(=O)OCC1CCCN2CCCCC12` (centres undefined), the growth inhibition is 57%.

Regarding `CC(C)(Br)C(=O)/C=C/c1ccc(Cl)c(Cl)c1`, the growth inhibition was -1%.

In the case of `Nc1ccccc1CC(O)C(=O)O` (centres undefined), the growth inhibition is 14%.

As to `CC(=O)N/N=C/C(C)(C)C(C)(C)/C=N/NC(C)=O`, the growth inhibition is -32%.

For the compound `CN(C)c1nc2sc3c(c2c(=O)o1)CCCC3`, the growth inhibition was 6%.

In the case of `CC(C)OC(=O)Oc1ccccc1OC(=O)OC(C)C`, the growth inhibition is 1%.

Regarding `Cc1ccc(N)c(S)c1`, the growth inhibition is -12%.

In the case of `O=C(O)c1ccccc1NC(=S)c1ccccc1`, the growth inhibition was -4%.

For `COC(=O)c1ccc(NCC2=CC(=O)C=CC2=O)cc1O`, the growth inhibition was 80% (active).

For the compound `NC(N)=N/N=C\c1c2ccccc2cc2ccccc12`, the growth inhibition was -50%.

`COC(=O)CSSCc1ccc([N+](=O)[O-])cc1`: the growth inhibition was 40%.

Turning to `CCS(=O)(=O)c1ccc(/C=C/C=N/NC(=S)NCC(C)C)cc1`, the growth inhibition is -1%.

Consider `N#CC(C(=O)Nc1ccccc1)C1=C(Cl)C(=O)c2ccccc2C1=O` (centres undefined), for which the growth inhibition is 98% (active).

On to `C[C@H](CCC(=O)NN)[C@H]1CC[C@H]2[C@@H]3CC[C@@H]4C[C@H](O)CC[C@]4(C)[C@H]3CC[C@]12C`, for which the growth inhibition is 0%.

On to `CC[n+]1ccc2c(C)c3[nH]c4ccc(O)cc4c3c(C)c2c1`, for which the growth inhibition was 70% (active).

Staying with this assay, now noted: S. cerevisiae rad52 mutant growth inhibition; at 33.0 µM; stronger effect = higher value.
With `CCCc1cc(C(=O)OCC)cc(CCC)c1O`, the growth inhibition was -11%.

With `CC(C)[N+]([O-])(CCCNc1c2ccccc2nc2cccc([N+](=O)[O-])c12)C(C)C`, the growth inhibition was 96% (active).

Turning to `COc1cc2c3c(cccc3c1)C(=O)N(CCN(C)C)C2=O`, the growth inhibition was 55%.

Regarding `NC(=O)NN=C(CS)CS`, the growth inhibition is 50%.

Regarding `Cc1ccc(NC(=O)/C(Cl)=C(\Cl)C(=O)O)cc1C`, the growth inhibition is 99% (active).

As to `CCN(CC)CC[n+]1ccc2c(C)c3[nH]c4ccc(O)cc4c3c(C)c2c1`, the growth inhibition is 87% (active).

As for `CC(CC(C)(C)[N+](C)(C)C)[N+](C)(C)C` (centres undefined), the growth inhibition was 15%.

For `COc1ccc(OC)c2cc3ccccc3cc12`, the growth inhibition was 10%.

Regarding `Nc1ncncc1C(C1=C(O)COC1=O)C1=C(O)COC1=O`, the growth inhibition is -2%.

Take `CSC1=NNC(SC)=NN1`: the growth inhibition was 70% (active).

Regarding `Cc1c(Cl)ccc2c1S(=O)(=O)c1cccc(Cl)c1-2`, the growth inhibition is -9%.

On to `[O-][n+]1c2ccc(O)cc2nc2ccc(Cl)cc21`, for which the growth inhibition is 75% (active).

Consider `COc1ccc2ccc3ccccc3c2c1C=O`, for which the growth inhibition was 0%.

Turning to `Nc1ccc2c(c1)C(=O)c1cccc(N)c1C2=O`, the growth inhibition is 93% (active).

In the case of `O=C(c1ccc(Cl)cc1Cl)C(Cl)Cl`, the growth inhibition is 74% (active).

Turning to `COc1cc(C(=O)/C=C/c2ccccc2O)ccc1O`, the growth inhibition was 98% (active).

Regarding `O=Cc1cccc2ccc3ccccc3c12`, the growth inhibition was 62%.

On to `O=C(Nc1ccc(Cl)cc1)OCC#CCCl`, for which the growth inhibition was 16%.

As for `Cn1ccnc1Oc1ccc(Cl)cc1`, the growth inhibition is 61%.

Regarding `c1ccc2c(c1)C(=NCCCN1CCCCCC1)c1cccn1-2`, the growth inhibition was -6%.

Turning to `C/C(=N\O)C1CC2C=C(C#N)C1N(Cc1ccccc1)C2` (centres undefined), the growth inhibition was 1%.

Regarding `O=[N+]([O-])C(=C(Sc1ccccc1)Sc1ccccc1)C(Cl)=C(Cl)Cl`, the growth inhibition was 56%.

On to `CCCCCCCCCC/C=C\C(=O)O`, for which the growth inhibition is -13%.

Regarding `COc1ccc(N=C2C(=O)Nc3ccc(Br)cc32)cc1`, the growth inhibition is 23%.

In the case of `COc1ccccc1C(=O)OCC1CCCN2CCCCC12` (centres undefined), the growth inhibition was 76% (active).

Turning to `CC(C)(Br)C(=O)/C=C/c1ccc(Cl)c(Cl)c1`, the growth inhibition was 2%.

Consider `Nc1ccccc1CC(O)C(=O)O` (centres undefined), for which the growth inhibition is 53%.

Regarding `CC(=O)N/N=C/C(C)(C)C(C)(C)/C=N/NC(C)=O`, the growth inhibition was 38%.

In the case of `CN(C)c1nc2sc3c(c2c(=O)o1)CCCC3`, the growth inhibition was 26%.

On to `CC(C)OC(=O)Oc1ccccc1OC(=O)OC(C)C`, for which the growth inhibition is 2%.

With `Cc1ccc(N)c(S)c1`, the growth inhibition is 88% (active).

As for `O=C(O)c1ccccc1NC(=S)c1ccccc1`, the growth inhibition was 7%.

Take `COC(=O)c1ccc(NCC2=CC(=O)C=CC2=O)cc1O`: the growth inhibition is 97% (active).

For the compound `NC(N)=N/N=C\c1c2ccccc2cc2ccccc12`, the growth inhibition was 27%.

For the compound `COC(=O)CSSCc1ccc([N+](=O)[O-])cc1`, the growth inhibition is 75% (active).
